Experimental findings from ChEMBL document CHEMBL1961873, “Compounds: GSK PKIS; Assays: Nanosyn kinase panel” (2012) are described below.

Test [1] addresses T1, Serine/threonine-protein kinase D2 (Homo sapiens) (UniProt Q9BZL6).
T1 sequence (whole entry): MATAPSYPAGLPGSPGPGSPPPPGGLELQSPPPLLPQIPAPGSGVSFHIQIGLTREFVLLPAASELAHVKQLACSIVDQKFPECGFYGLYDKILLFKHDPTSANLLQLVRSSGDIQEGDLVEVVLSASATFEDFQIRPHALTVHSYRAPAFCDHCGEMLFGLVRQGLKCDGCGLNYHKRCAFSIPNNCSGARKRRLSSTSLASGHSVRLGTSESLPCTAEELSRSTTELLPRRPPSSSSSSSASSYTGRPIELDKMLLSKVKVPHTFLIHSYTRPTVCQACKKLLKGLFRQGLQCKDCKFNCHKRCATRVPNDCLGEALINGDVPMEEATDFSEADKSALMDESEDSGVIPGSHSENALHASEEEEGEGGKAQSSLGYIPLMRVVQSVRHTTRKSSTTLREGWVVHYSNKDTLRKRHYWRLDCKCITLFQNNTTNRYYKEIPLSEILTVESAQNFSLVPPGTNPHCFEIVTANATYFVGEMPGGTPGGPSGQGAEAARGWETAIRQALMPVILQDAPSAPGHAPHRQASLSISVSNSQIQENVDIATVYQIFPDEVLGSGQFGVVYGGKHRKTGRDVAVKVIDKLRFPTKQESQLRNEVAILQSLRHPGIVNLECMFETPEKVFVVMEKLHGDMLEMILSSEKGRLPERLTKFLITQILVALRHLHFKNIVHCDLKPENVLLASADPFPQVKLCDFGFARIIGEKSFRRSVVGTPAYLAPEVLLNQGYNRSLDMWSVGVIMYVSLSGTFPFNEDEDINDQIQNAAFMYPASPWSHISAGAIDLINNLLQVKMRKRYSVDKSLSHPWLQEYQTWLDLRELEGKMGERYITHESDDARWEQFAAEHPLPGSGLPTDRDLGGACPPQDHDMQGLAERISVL
The settings on record: at 1 µM.

The target of test [2] is T2, Serine/threonine-protein kinase D3 (Homo sapiens) (UniProt O94806).
T2 sequence (whole entry): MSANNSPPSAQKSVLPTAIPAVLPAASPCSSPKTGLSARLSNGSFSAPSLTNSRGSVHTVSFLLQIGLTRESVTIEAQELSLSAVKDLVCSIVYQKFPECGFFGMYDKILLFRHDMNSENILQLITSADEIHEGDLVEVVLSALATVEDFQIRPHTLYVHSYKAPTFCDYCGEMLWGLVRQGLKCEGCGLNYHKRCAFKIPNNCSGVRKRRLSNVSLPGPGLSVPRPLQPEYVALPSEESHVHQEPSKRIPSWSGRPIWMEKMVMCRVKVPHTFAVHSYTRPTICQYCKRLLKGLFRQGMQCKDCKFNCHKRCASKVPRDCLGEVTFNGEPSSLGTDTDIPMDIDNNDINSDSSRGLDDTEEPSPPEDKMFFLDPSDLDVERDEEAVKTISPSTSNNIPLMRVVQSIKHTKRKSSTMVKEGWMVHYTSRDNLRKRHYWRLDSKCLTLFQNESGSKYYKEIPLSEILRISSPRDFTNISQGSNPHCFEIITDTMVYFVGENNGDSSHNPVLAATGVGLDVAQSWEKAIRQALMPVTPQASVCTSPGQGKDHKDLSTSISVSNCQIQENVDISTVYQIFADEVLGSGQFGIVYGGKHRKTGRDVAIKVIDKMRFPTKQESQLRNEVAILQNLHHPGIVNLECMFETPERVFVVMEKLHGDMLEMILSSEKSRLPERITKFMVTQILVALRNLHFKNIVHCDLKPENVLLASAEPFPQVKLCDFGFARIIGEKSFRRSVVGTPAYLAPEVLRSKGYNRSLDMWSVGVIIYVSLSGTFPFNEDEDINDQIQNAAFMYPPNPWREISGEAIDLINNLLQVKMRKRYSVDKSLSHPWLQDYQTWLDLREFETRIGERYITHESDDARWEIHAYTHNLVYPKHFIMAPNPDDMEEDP
The conditions noted are these: at 0.1 µM.

Test [3] concerns the target T2, Serine/threonine-protein kinase D3 (Homo sapiens). The conditions noted are these: at 1 µM.
Test [4] addresses T3, cGMP-dependent protein kinase 1 (Homo sapiens) (UniProt Q13976).
T3 sequence (whole entry): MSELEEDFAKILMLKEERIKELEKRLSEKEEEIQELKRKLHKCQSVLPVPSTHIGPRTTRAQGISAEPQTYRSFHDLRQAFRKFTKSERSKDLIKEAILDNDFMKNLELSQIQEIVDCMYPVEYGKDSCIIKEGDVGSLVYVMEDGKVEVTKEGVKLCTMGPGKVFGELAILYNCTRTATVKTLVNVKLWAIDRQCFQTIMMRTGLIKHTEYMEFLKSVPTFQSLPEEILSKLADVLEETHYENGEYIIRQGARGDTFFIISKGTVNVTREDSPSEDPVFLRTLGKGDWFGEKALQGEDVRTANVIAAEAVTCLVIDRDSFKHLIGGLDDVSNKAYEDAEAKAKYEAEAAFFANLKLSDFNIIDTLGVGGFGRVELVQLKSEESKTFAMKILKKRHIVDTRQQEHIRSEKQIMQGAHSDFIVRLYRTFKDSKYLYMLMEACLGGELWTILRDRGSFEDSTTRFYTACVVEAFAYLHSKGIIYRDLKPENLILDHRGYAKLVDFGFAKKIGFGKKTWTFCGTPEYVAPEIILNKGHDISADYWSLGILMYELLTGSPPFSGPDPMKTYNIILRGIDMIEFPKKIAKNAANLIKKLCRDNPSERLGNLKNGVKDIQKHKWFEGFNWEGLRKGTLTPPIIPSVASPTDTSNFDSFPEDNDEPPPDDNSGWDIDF
The settings on record: at 0.1 µM.

Test [5] addresses T4, cGMP-dependent protein kinase 2 (Homo sapiens) (UniProt Q13237).
T4 sequence (whole entry): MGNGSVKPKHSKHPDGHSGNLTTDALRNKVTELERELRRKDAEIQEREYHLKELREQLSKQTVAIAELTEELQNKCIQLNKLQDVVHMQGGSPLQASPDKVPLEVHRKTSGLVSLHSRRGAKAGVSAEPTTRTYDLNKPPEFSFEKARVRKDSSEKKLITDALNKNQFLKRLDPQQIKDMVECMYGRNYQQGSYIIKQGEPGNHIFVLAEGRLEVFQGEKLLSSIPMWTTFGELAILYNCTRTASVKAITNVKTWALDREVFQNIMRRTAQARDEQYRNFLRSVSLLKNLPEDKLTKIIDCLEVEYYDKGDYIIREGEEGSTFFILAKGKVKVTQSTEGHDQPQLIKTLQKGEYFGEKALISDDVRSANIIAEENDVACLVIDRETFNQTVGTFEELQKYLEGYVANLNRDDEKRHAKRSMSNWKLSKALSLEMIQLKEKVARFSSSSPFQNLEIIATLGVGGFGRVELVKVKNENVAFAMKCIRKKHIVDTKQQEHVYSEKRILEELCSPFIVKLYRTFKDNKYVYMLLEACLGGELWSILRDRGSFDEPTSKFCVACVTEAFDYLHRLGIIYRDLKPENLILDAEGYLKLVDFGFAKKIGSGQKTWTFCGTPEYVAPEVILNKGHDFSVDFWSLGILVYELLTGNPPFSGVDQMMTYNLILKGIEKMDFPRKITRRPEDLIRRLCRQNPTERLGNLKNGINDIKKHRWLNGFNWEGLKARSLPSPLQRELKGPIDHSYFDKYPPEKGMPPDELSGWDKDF
The conditions noted are these: at 0.1 µM.

Test [6] deals with T4, cGMP-dependent protein kinase 2 (Homo sapiens). The conditions noted are these: at 1 µM.
For test [7], the target named is T5, cAMP-dependent protein kinase catalytic subunit PRKX (Homo sapiens) (UniProt P51817).
T5 sequence (whole entry): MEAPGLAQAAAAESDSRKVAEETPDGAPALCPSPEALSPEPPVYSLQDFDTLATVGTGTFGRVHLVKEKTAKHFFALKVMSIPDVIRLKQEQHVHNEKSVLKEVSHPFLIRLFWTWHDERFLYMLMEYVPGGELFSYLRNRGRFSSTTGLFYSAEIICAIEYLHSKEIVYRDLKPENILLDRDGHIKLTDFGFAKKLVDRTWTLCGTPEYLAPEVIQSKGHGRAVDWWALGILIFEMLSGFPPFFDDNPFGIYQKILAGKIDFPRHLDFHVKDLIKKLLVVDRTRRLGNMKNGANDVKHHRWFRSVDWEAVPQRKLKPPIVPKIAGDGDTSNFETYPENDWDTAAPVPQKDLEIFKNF
The conditions noted are these: at 0.1 µM.

The target in test [8] is T5, cAMP-dependent protein kinase catalytic subunit PRKX (Homo sapiens). The settings on record: at 1 µM.
In test [9] the target is Rho-associated protein kinase 1 (Homo sapiens) (UniProt Q13464). The settings on record: at 0.1 µM.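 Note: values are mean percent inhibition of ROCK1.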
Sequence of Rho-associated protein kinase 1 (Homo sapiens) (Q13464 2-1354 limits assumed): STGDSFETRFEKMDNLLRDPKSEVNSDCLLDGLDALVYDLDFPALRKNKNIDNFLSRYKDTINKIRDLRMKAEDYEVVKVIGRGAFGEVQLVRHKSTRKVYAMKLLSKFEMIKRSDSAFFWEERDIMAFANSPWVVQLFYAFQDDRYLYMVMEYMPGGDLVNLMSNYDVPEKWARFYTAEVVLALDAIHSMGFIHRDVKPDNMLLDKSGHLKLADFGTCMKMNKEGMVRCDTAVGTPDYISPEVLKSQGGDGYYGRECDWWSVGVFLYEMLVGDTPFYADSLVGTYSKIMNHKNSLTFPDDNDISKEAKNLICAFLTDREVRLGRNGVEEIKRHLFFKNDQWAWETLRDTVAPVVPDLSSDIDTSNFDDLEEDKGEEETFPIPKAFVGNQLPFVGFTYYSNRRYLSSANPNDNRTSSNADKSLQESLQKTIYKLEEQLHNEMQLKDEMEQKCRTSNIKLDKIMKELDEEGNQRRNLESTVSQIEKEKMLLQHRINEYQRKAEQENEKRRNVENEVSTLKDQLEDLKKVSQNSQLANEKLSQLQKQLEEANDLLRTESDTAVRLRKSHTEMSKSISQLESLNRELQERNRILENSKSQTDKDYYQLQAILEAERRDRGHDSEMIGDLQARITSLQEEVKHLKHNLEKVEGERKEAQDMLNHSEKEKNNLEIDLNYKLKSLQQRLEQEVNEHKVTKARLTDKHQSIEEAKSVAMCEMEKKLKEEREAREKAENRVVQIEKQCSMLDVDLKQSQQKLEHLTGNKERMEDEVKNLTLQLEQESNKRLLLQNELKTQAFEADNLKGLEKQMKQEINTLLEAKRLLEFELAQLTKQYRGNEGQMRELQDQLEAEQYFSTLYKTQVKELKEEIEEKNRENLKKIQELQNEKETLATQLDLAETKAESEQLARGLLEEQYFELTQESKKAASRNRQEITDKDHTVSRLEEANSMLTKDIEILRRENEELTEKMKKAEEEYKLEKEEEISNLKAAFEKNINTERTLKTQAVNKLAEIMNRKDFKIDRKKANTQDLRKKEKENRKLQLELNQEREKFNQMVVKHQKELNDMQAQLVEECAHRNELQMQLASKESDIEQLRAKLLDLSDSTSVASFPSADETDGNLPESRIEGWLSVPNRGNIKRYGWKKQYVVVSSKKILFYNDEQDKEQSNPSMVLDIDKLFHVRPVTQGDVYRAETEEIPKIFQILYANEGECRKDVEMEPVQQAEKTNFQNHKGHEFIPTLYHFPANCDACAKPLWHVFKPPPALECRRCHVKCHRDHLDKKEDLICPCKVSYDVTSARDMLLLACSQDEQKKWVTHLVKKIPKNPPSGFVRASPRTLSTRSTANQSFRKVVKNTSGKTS
The target of test [10] is T3, cGMP-dependent protein kinase 1 (Homo sapiens). The settings on record: at 1 µM.

The inhibition is the drop in the measured response relative to a control, in per cent. On to `COc1cccc(-n2ncc3c(N/N=C/c4ccncc4)ncnc32)c1`, for which the inhibition in [1] amounted to 9.06%; in test [2] it was 5.79%; in test [3], 9.03%; in [4], 3.25%; in [5], 1.96%; in [6], 6.05%. For the same compound, the inhibition was 1.85% in test [7], 2.86% in test [8] and 2.51% in test [9].

`NC(=O)c1sc(-n2cnc3cc(C(F)(F)F)ccc32)cc1OCc1ccccc1Br`: the inhibition is 2.17% in test [1]; 1.16% in test [2]; 1.32% in test [3]; 0.44% in test [4]; -0.88% in test [10]; 0.81% in test [5]. The inhibition in [6] was 1.01%; in test [7], 0.67%; in test [8] it was 1.17%; in [9] it was 0.41%.

In the case of `CCn1c(-c2nonc2N)nc2c(C#CC(C)(C)O)ncc(OCC3CCNCC3)c21`, the inhibition was determined as 3.59% in test [1]; 0.21% in test [2]; 4.23% in test [3]; 9.8% in [4]; 48.9% in test [10]; 35.4% in test [5]. The inhibition in test [6] was found to be 70.1%; in [7], 45.6%; in test [8], 75.7%; in test [9] it was 1.94%.

For the compound `COc1cc(C=NNc2ncnc3c2cnn3Cc2ccccc2)ccc1O`, the inhibition is 1% in test [1]; -4.03% in [2]; -1.04% in [3]; 0.15% in [4]; 3.36% in test [10]; 0.26% in test [5]. In addition, the inhibition in test [6] came out at 4.01%; in [7], 0.31%; in test [8], 5.24%; in test [9], 1.47%.

As for `CCn1c(-c2nonc2N)nc2c(C#CC(C)(C)O)ncc(OC[C@@H]3CCCN3)c21`, the inhibition was 12.6% in [1]; 2.38% in test [2]; 15.9% in test [3]; 49.9% in test [4]; 76.4% in test [10]; 65.7% in test [5]. Further, the inhibition in test [6] was 76.5%; in test [7], 77%; in test [8] it was 85.4%; in test [9], 1.1%.

As to `CCn1c(-c2nonc2N)nc2c(C#CC(C)(C)O)nc(O[C@@H](CN)c3ccccc3)cc21`, the inhibition in test [1] was determined as 66.3%; in test [2] it was 10.9%; in test [3] it was 64.3%; in test [4] it was 68.7%; in test [10] it was 81.1%; in test [5], 67.9%. The inhibition in test [6] came to 84.4%; in [7] it was 82.3%; in [8], 88.2%; in test [9], 9.16%.

`COc1cc2c(cc1Nc1nc(Nc3ccsc3C(N)=O)c3cc[nH]c3n1)N(C(=O)CN(C)C)CCC2`: the inhibition was 39.7% in test [1]; 9.23% in test [2]; 51.1% in [3]; -0.55% in test [4]; -0.01% in [10]; 0.12% in test [5]. Further, the inhibition in test [6] stood at 1.58%; in [7], 2.02%; in [8] it was 1.29%; in [9], 5.03%.
